# Spn DPM-DC inh = inhibitors of Streptococcus pneumoniae diphosphomevalonate decarboxylase. purified DPM-DC, PK/LDH coupled NADH fluorescence. calls only at 10 µM. 65,000 tested, 0.49% active;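 active means the 320 compounds with the highest percent inhibition in the single-dose primary screen, excluding strongly autofluorescent ones, cut at about 32% in these data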;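 further: kinetic rate of NADH fluorescence loss reporting ADP formed by the decarboxylase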
# NADH enzymes = inhibitors of enzymes used to reach an NAD/NADH endpoint | coupled PK/LDH NADH assays, four targets | 65,000 tested, 0.02% active | IC50, µM (highest dose often 10 µM);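 active means single-dose screening hits from any of four coupled enzyme assays that gave an IC50 when retested across doses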;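 further: the DPM-DC format reads NADH fluorescence rather than 340 nm absorbance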
# Spn MK inh = inhibitors of Streptococcus pneumoniae mevalonate kinase; inhibition, % at 10 µM; 65,000 tested, 0.48% active; purified MK, PK/LDH-coupled NADH absorbance 340 nm;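 active means ranked among the strongest by inhibition in the single 10 µM screen, a fixed top-ranked set picked for dose follow-up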
# Autofluor 339 = intrinsic fluorescence of library compounds, ex339/em460 – biochemical, MLSMR library, data from DPM-DC assay, artefact control, profiling panel | fluorescence fold increase at 10 µM | 65,000 tested, 5.5% active | compound autofluorescence, ex339/em460 nm, NADH buffer; stronger effect = higher value; 1 = no-compound wells, NADH background | AID 709;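 active means at 10 µM, mean starting fluorescence two-fold or more over control wells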;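 further: signal is the first read of a kinetic run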
# Abs 340nm = compound absorbs light at 340 nm. compound absorbance at 340 nm, fold over control. fold change at 10 µM. 65,000 tested, under 10 active;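 active means at 10 µM dose, initial 340 nm absorbance at least 2 fold that of control wells; inactive means change under 2 fold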;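 further: initial absorbance extrapolated from kinetic A340 decline of NADH oxidation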
# PMK inhibit = blocks S. pneumoniae phosphomevalonate kinase | purified PMK, PK/LDH-coupled NADH absorbance 340 nm | inhibition, % at 10 µM | 65,000 tested, 0.49% active | AID 539;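 active means top-ranked compounds by inhibition in the single 10 µM screen, taking a fixed number of the strongest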
# Numbers stand for hits; i = inactive; nt = no result shown; + = active, no number. This is a sample that favours compounds with a hit; in the whole collection about 6.8% have one here.
SMILES,Spn DPM-DC inh,NADH enzymes,Spn MK inh,Autofluor 339,Abs 340nm,PMK inhibit
COc1ccc(C2C=C(C)Nc3nc(SC)nn32)cc1 (stereo not given),nt,i,i,5.07,i,i
COc1ccc(CCNc2oc(-c3ccco3)nc2C#N)cc1,i,i,i,2.38,i,i
CSc1ccc(/C=N/n2c(C)cc(C)cc2=O)cc1,i,i,i,i,i,i
CC1=C(C#N)C(c2cccnc2)C2=C(CC(C)(C)CC2=O)N1 (stereo not given),nt,i,i,2.08,i,i
Cn1c(=O)c2c(nc(N3CCCCCC3)n2Cc2cccc3ccccc23)n(C)c1=O,i,i,i,i,i,i
COc1ccc2cc(CN(C(=O)Nc3ccccc3)C3CCCC3)c(=O)[nH]c2c1,i,i,i,i,i,i
Cc1cc(=O)oc2cc(OCC(O)CN3CCc4ccccc4C3)ccc12 (stereo not given),nt,i,i,4.17,i,i
NC(=O)C1CCN(c2nc(-c3ccccc3)nc3ccccc23)CC1,i,i,i,i,i,i
CC1CCCCN1C(=O)Cn1c(=O)n(CCC(=O)NCc2ccco2)c(=O)c2sccc21 (stereo not given),i,i,i,i,i,i
COC(=O)c1c(NC(=O)c2ccc(Br)o2)sc(C)c1C,i,i,i,i,i,i
O=C(c1ccccc1F)N1CCC(N2CCCCCC2)CC1,i,i,i,i,i,i
COc1cccc(C2C(C(=O)OC(C)C)=C(C)Nc3ncnn32)c1 (stereo not given),i,i,i,i,i,i
CCC(C)(C)n1nnnc1CN(Cc1cccs1)Cc1cc2cc(OC)ccc2[nH]c1=O,i,i,i,i,i,i
CCC1(C)Cc2ccccc2-c2nc(NCCO)n(-c3ccccc3)c(=O)c21 (stereo not given),nt,i,i,2.34,i,i
O=C(O)COc1ccc2c(c1)CCCC2,i,i,i,i,i,i
O=C(Cc1cccs1)N(Cc1ccco1)C1(C(=O)NC2CCCC2)CCCCC1,i,i,i,i,i,i
CN1CC(=O)NC1=NC(=O)c1cc(F)c(F)cc1Cl,i,i,i,i,i,i
O=C(NC(O)C(=O)c1cccs1)c1cccnc1 (stereo not given),i,i,i,i,i,i
N#C/C(=C\C1CC=CCC1)c1nc2ccccc2[nH]1 (stereo not given),+,i,i,i,i,i
COc1ccc(NC(=O)c2ccco2)cc1NC(=O)c1ccc(C)cc1,i,i,i,i,i,27.0
Cc1ccc2cc(CN(CC3CCCO3)S(=O)(=O)c3cccc4nsnc34)c(=O)[nH]c2c1 (stereo not given),i,i,i,i,i,i
O=c1[nH]c(-c2ccncc2)nc2ccccc12,+,i,i,i,i,i
c1ccc2[nH]c(SN3CCOCC3)nc2c1,i,i,54,i,i,i
COc1ccc2oc(=O)c(C(=O)N3CCN(C45CC6CC(CC(C6)C4)C5)CC3)cc2c1,nt,i,i,3.74,i,i
Cc1nc2ccccc2c2oc(C(=O)Nc3ccc4c(c3)OCCO4)cc12,nt,i,i,2.1,i,i
SMILES,Spn DPM-DC inh,NADH enzymes,Spn MK inh,Autofluor 339,Abs 340nm,PMK inhibit
O=C(NCCCN1CCOCC1)c1cc2c(=O)[nH]c3ccccc3c2s1,nt,i,i,4.7,i,i
O=c1[nH]c2cc3c(cc2cc1CN(Cc1ccccc1)Cc1nnnn1Cc1ccco1)OCCO3,i,i,i,2.5,i,i
COC(=O)C1=C(C)NC(C)=C(C(=O)OC)C1c1cc2ccc(C)cc2[nH]c1=O,i,i,i,2.25,i,i
COc1cc(-c2nnc(-c3ccncc3)o2)ccc1OCc1ccccc1,i,i,i,2.4,i,i
CNS(=O)(=O)c1cc(OCC(N)=O)c(C)cc1Cl,i,i,i,i,i,i
COc1ccc(-c2nnc(Nc3nc4c(OC)cccc4s3)o2)cc1,i,i,i,i,i,i
CCCCC(=O)Nc1ccc(NC(=O)CC)cc1OC,i,i,i,i,i,i
CCn1c(SCC(=O)Nc2ccc(OCc3ccccc3)cc2)nnc1-c1ccco1,i,i,i,i,i,i
O=c1[nH]c(-c2ccccc2O)nc2c1CCCC2,i,i,i,3.3,i,i
Cc1cc(C(=O)OCn2nnc3ccccc3c2=O)c(C)o1,i,i,i,i,i,i
Cc1ccc2cc3cc(C(=O)NCCCN4CCc5ccccc5C4)oc3nc2c1,nt,i,i,5.1,i,i
CCOC(=O)N1CCC(N2C(=O)c3ccccc3C2Nc2ccc(Cl)cn2)CC1 (stereo not given),i,i,i,i,i,i
CCc1nnc2sc(-c3ccc(NC(=O)CSc4ccc(Cl)cc4)cc3)nn12,+,i,i,3,i,i
COCCOC(=O)C1=C(C)NC2=C(C(=O)CC(c3cccs3)C2)C1c1ccsc1 (stereo not given),i,i,i,2.39,i,i
Cc1cc(NCCN2CCCCC2)n2c(nc3ccccc32)c1C#N,nt,i,i,2.7,i,i
CC(=O)Oc1cc2c(C(=O)NCc3ccncc3)c(C)oc2c2ccccc12,i,i,i,i,i,i
Cc1cc(N2CCOCC2)nc2ccc(NC(=O)CCC(=O)N3CCC(C)CC3)cc12,nt,i,i,4.8,i,i
CC(=O)C(C)Oc1ccc2c3c(c(=O)oc2c1)CCCCC3 (stereo not given),nt,i,i,3.69,i,i
CCOC(=O)c1c(C)nc2ccccn12,i,i,i,i,i,i
Cc1cc(N2C(=O)C3C4C=CC(C4)C3C2=O)ccc1Br (stereo not given),i,i,i,i,i,i
Cc1ccc(C2NC(=O)NC3=C2CCc2ccccc23)cc1 (stereo not given),i,i,i,2.6,i,i
N=c1c(C(=O)NCc2ccco2)cc2c(=O)n3ccccc3nc2n1CCc1ccccc1,nt,i,i,2.2,i,i
COc1ccc2[nH]c(=O)c(CN(C(=O)NC3CCCCC3)C3CCCCC3)cc2c1,i,i,i,2.8,i,i
Cc1ccc(C(=O)Nc2ccc(S(=O)(=O)N3CCN(C)CC3)cc2)o1,i,i,i,i,i,i
CCC(=O)Nc1c(C)cc(C)cc1Cl,i,i,i,i,i,i
CN1C(=S)SC(/[N+]([O-])=C\c2ccco2)C1(C)C (stereo not given),i,i,i,i,i,i
CCOC(=O)C1=C(C)NC2=C(C(=O)CCC2)C1c1ccsc1 (stereo not given),i,i,i,2.48,i,i
O=C(c1ccco1)N1CCN(C(=O)c2cc(-c3ccccn3)nc3ccc(Cl)cc23)CC1,i,i,i,i,i,i
COc1ccccc1Oc1c(C)oc2c(CN3CCN(CCO)CC3)c(O)ccc2c1=O,nt,i,i,4,i,i
COc1ccc(NC(=O)N(CCCN(C)C)Cc2cc3cc(OC)ccc3[nH]c2=O)cc1,i,i,i,i,i,i

# Source: PubChem (SRMLSC)
